According to the supplement of paper PMC8728848:
This excerpt belongs to a sample that is enriched for the strongest signals.

How the values were obtained:
Assay in all cases: glycan array binding signal (z-score within array); higher = stronger binding
Settings in all cases: glycan notation: IUPAC condensed, linker removed
[1] = target: GlcA3S(b1-3)Gal(b1-4)GlcNAc(b1-2)Man
Outline: (§1)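 Negative Z-scores can be read as non-binding. The Z-score is calculated within each array and then averaged across arrays of one protein sequence at different concentrations or buffers and across linkers. Arrays, 3228 in all, were curated from the Consortium for Functional Glycomics database and kept only where the protein sequence was available.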

[2] = target: GlcA3S(b1-3)Gal(b1-4)GlcNAc(b1-3)Gal(b1-4)Glc
Outline: as §1

[3] = target: GlcNAc(a1-4)Gal(b1-4)GalNAc
Outline: as §1

[4] = target: GlcNAc(a1-4)Gal(b1-4)GlcNAc(b1-3)Gal(b1-4)[Fuc(a1-3)]GlcNAc(b1-3)Gal(b1-4)[Fuc(a1-3)]GlcNAc
Outline: as §1

[5] = target: GlcNAc(b1-2)[GlcNAc(b1-4)]Man(a1-3)[GlcNAc(b1-4)][GlcNAc(b1-2)[GlcNAc(b1-6)]Man(a1-6)]Man(b1-4)GlcNAc(b1-4)[Fuc(a1-6)]GlcNAc
Outline: as §1

[6] = target: GlcNAc(b1-3)Gal(b1-4)GlcNAc(b1-3)Gal(b1-4)GlcNAc(b1-3)Gal(b1-4)GlcNAc(b1-2)Man(a1-3)[GlcNAc(b1-3)Gal(b1-4)GlcNAc(b1-3)Gal(b1-4)GlcNAc(b1-3)Gal(b1-4)GlcNAc(b1-2)Man(a1-6)]Man(b1-4)GlcNAc(b1-4)GlcNAc
Outline: as §1

[7] = target: GlcNAc(b1-6)GalNAc
Outline: as §1

[8] = target: Man(a1-3)[Man(a1-6)]Man(b1-4)GlcNAc(b1-4)[Fuc(a1-6)]GlcNAc
Outline: as §1

[9] = target: Neu5Ac(a2-3)Gal(b1-3)GlcNAc(b1-2)Man
Outline: as §1

[10] = target: Neu5Ac(a2-3)Gal(b1-3)GlcNAc(b1-2)Man(a1-3)[GlcNAc(b1-4)][Neu5Ac(a2-3)Gal(b1-3)GlcNAc(b1-2)Man(a1-6)]Man(b1-4)GlcNAc(b1-4)GlcNAc
Outline: as §1

[11] = target: Neu5Ac(a2-3)Gal(b1-3)GlcNAc(b1-3)GalNAc
Outline: as §1

[12] = target: Neu5Ac(a2-3)Gal(b1-3)GlcNAc(b1-6)GalNAc
Outline: as §1

[13] = target: Neu5Ac(a2-3)Gal(b1-3)[Fuc(a1-4)]GlcNAc
Outline: as §1

[14] = target: Neu5Ac(a2-3)Gal(b1-4)GlcNAc(b1-2)Man(a1-3)[Neu5Ac(a2-6)Gal(b1-4)GlcNAc(b1-2)Man(a1-6)]Man(b1-4)GlcNAc(b1-4)GlcNAc
Outline: as §1

[15] = target: Neu5Ac(a2-3)Gal(b1-4)GlcNAc(b1-3)Gal
Outline: as §1

[16] = target: Neu5Ac(a2-3)Gal(b1-4)GlcNAc(b1-3)Gal(b1-4)GlcNAc(b1-6)[Gal(b1-3)]GalNAc
Outline: as §1

[17] = target: Neu5Ac(a2-6)Gal(b1-4)GlcNAc(b1-2)Man(a1-3)[Neu5Ac(a2-6)Gal(b1-4)GlcNAc(b1-2)Man(a1-6)]Man(b1-4)GlcNAc(b1-4)GlcNAc
Outline: as §1

[18] = target: Neu5Ac(a2-6)GlcNAc(b1-4)GlcNAc(b1-4)GlcNAc
Outline: as §1

[19] = target: Neu5Ac(b2-6)GalNAc
Outline: as §1

[20] = target: Neu5Gc(a2-3)Gal(b1-3)GlcNAc
Outline: as §1

[21] = target: Neu5Gc(a2-3)Gal(b1-4)GlcNAc
Outline: as §1

[22] = target: Neu5Gc(a2-6)GalNAc
Outline: as §1

B1: Epa11 (Candida glabrata) (protein)
chain: MGSSHHHHHHSSGLVPRGSHMASSNAPNYPVGCSPSVGTQLTPGLSLEVYAYPMDGNNGYCWNATYKDPEFPRSGYLKNKLLGKADGVVGPLNFLAKNKDCSPKVDTLPAGFNFPQPITVTNFTMVLFGYLAPKQSGKYTFKLLADDLLLLNLGATNAFDCCNREATKNNLGEFLAYNLWPNQDKNVTVYLEKGVYYPLRLFFNNRDGGSQLDFSYYFNDSPAPLTDFSGMFFSVPDGAECPARI
glycan array binding signal (z-score) [1]: 0.356 | glycan array binding signal (z-score) [2]: -0.579 | glycan array binding signal (z-score) [3]: -0.891 | glycan array binding signal (z-score) [4]: 0.211 | glycan array binding signal (z-score) [5]: 2.33 | glycan array binding signal (z-score) [6]: -0.16 | glycan array binding signal (z-score) [7]: -0.586 | glycan array binding signal (z-score) [8]: 5.52 | glycan array binding signal (z-score) [9]: -0.819 | glycan array binding signal (z-score) [10]: 2.81 | glycan array binding signal (z-score) [11]: 0.127 | glycan array binding signal (z-score) [12]: 0.52 | glycan array binding signal (z-score) [13]: -0.534 | glycan array binding signal (z-score) [14]: -0.573 | glycan array binding signal (z-score) [15]: -0.477 | glycan array binding signal (z-score) [16]: -0.079 | glycan array binding signal (z-score) [17]: -0.433 | glycan array binding signal (z-score) [18]: -0.053 | glycan array binding signal (z-score) [19]: -0.375 | glycan array binding signal (z-score) [20]: 0.029 | glycan array binding signal (z-score) [21]: -0.644 | glycan array binding signal (z-score) [22]: -0.604
